According to PubChem BioAssay (NCI):
Compounds without any hit were thinned out: in the full panel of roughly 79,000, 15% have a hit. Rule as the data show it: active = growth inhibition above about 70%; inactive = the rest.

Tests used:
[1] = NCI Yeast Anticancer Drug Screen. Data for the rad50 strain (AID 155);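 also: 0% = growth of vehicle-only cultures of the same strain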; conditions: S. cerevisiae rad50 strain growth inhibition; at 50.0 µM; hits give high values
Procedure, shortened: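 A DNA repair-deficient yeast mutant serves as the test organism; compound-induced growth inhibition is calculated against vehicle-treated cells.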

[2] = NCI Yeast Anticancer Drug Screen. Data for the mec2-1 strain (AID 157); conditions: S. cerevisiae mec2-1 strain, at 50.0 µM, hits give high values
Procedure, shortened: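 mec2-1 yeast strain, carrying an alteration in DNA damage repair or cell cycle control, was exposed to compounds; growth inhibition was measured relative to vehicle-treated controls.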

[3] = NCI Yeast Anticancer Drug Screen. Data for the sgs1 mgt1 strain (AID 161);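 also: 0% = growth of cultures given vehicle only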; conditions: S. cerevisiae sgs1 mgt1 strain, at 50.0 µM, hits give high values
Procedure, shortened: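 This yeast growth screen uses a strain with defined DNA-repair lesions; compound-treated growth is compared with vehicle-treated growth.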

[4] = NCI Yeast Anticancer Drug Screen. Data for the cln2 rad14 strain (AID 165);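 also: 0% = growth equal to vehicle treated cultures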; conditions: S. cerevisiae cln2 rad14 strain, at 50.0 µM, hits give high values
Procedure, shortened: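 Yeast carrying cln2 and rad14 alterations (cell cycle control and DNA damage repair) were exposed to compounds. Growth inhibition was measured against vehicle-treated controls.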

[5] = NCI Yeast Anticancer Drug Screen. Data for the bub3 strain (AID 167); conditions: S. cerevisiae bub3 mutant strain, at 50.0 µM, hits give high values
Procedure, shortened: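 Inhibition values come from growth of compound-treated mutant yeast normalised to vehicle-treated controls.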

[6] = NCI Yeast Anticancer Drug Screen. Data for the mlh1 rad18 strain (AID 175); conditions: S. cerevisiae mlh1 rad18 strain growth inhibition; at 50.0 µM; hits give high values
Procedure, shortened: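 Growth inhibition of the yeast strain was measured after compound exposure and expressed relative to vehicle-treated controls. The strain carries defined defects in DNA damage repair.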

Measured: growth inhibition

Cc1cc(S(=O)(=O)F)ccc1O
inactive: [1] -3% | [2] -6.2% | [3] -16.5% | [4] -42.8% | [5] -2.6% | [6] -1.3%

COc1cc2c(c(OC)c1OC)CC1c3c(cc4c(c3-2)OCO4)CCN1C (centres undefined)
inactive: [1] -5.85% | [2] -31.5% | [3] -18.1% | [4] 13.7% | [5] 2.1% | [6] -17.3%

CCOP(=O)(OCC)/C(C#N)=C/c1cccn1C
inactive: [1] -0.95% | [2] -32.7% | [3] -44% | [4] -17.2% | [5] -21.8% | [6] -7.35%

Cc1ccc(S(=O)(=O)OC2CC3c4ccccc4C2c2cccc[n+]23)cc1 (centres undefined)
inactive: [1] 68% | [2] 7.5% | [3] 36.4% | [4] -18.4% | [5] 8.8% | [6] 12.1%

N#CCc1ccccc1.N#CCc1ccccc1.[C-]#[O+].[C-]#[O+].[C-]#[O+].[C-]#[O+].[W]
inactive: [1] -10.9% | [2] -16.2% | [3] -7.1% | [4] -33.2% | [5] -5.05% | [6] -11.3%

O=S(=O)(O)c1ccc(Cl)cc1
inactive: [1] -0.45% | [2] -3.2% | [3] -1.15% | [4] 23.1% | [5] 0.3% | [6] 9.1%

C/C(CCl)=N/NC1=NC(C)(CCC2(C)N=C(N/N=C(/C)CCl)SP2(=O)NC23CC4CC(CC(C4)C2)C3)P(=O)(NC23CC4CC(CC(C4)C2)C3)S1 (centres undefined)
inactive: [1] -9.25% | [2] 1.15% | [3] 16.8% | [4] -21.8% | [5] -19.5% | [6] -28.8%

O=c1n(CC2CS2)c2ccccc2n1CC1CS1 (centres undefined)
inactive: [1] 42% | [2] -0.6% | [3] 4.9% | [4] -30.4% | [5] -11.1% | [6] -5.3%

CC[C@@H]1[C@H]2C[C@H]3[C@@H]4N(C)c5ccccc5[C@]45C[C@@H](C2[C@H]5O)N3[C@H]1O (some centres undefined)
inactive: [1] -12.4% | [2] -6.15% | [3] -5.15% | [4] 5.05% | [5] -13.7% | [6] 15.6%

OCC(S)CS (centres undefined)
inactive: [1] 17.4% | [2] -26.4% | [3] 12.6% | [4] 2.9% | [5] 9.55% | [6] -13.4%

O=C(O)C1CCCN1[N+](=O)[O-] (centres undefined)
inactive: [1] -21.7% | [2] -5.95% | [3] -5.15% | [4] -12.9% | [5] -5.55% | [6] -8.15%

CC(C)[C@@H]1ON1C(C)c1ccccc1 (some centres undefined)
inactive: [1] 21.3% | [2] -10.1% | [3] 25.8% | [4] 11.6% | [5] 27.4% | [6] 16%

COc1ccc2[nH]cc(CCN(C)C)c2c1
inactive: [1] 4.8% | [2] -24.8% | [3] 1.85% | [4] 17.1% | [5] -1.6% | [6] -9.85%

C/C=C/C(C)C1(CCC)C(=O)NC(=O)NC1=O (centres undefined)
inactive: [1] 0.35% | [2] 2.6% | [3] -3.8% | [4] -37.2% | [5] 8.5% | [6] -3.8%

O=C(O)CCCO
inactive: [1] -13.8% | [2] -20.3% | [3] -23.9% | [4] 3.3% | [5] 1.45% | [6] -10.4%

Cc1cc(C)c(C#N)c(SSC(Cl)(Cl)Cl)n1
inactive: [1] 5.75% | [2] 18.9% | [3] 59.2% | [4] 15.1% | [5] 61.9% | [6] 40.9%

CNC(Cc1ccccc1)c1cccc(OC)c1O (centres undefined)
inactive: [1] -7.55% | [2] -25.6% | [3] -53.6% | [4] -28.4% | [5] -14.2% | [6] -10.8%

CC12CCC3C(CCC4=CC(O)CCC43C=O)C1(O)CCC2c1ccc(=O)oc1 (centres undefined)
inactive: [1] 7.15% | [2] -35% | [3] 18.1% | [4] 15.2% | [5] -11.2% | [6] 5.05%

CCCCCCCCCCCCCCCCS(=O)(=O)c1ccc(S(=O)(=O)F)cc1NC(=O)C(F)(F)F
inactive: [1] -22.4% | [2] -9.9% | [3] -3.6% | [4] 24.1% | [5] 12.6% | [6] 8.2%
